Several values for one entry are separate records, joined by “and”; a condition that tells them apart may be missing. Equal values may be shown once. Screen size: about 5,500 compounds; about 2,000 (36%) were called active. Inconclusive results (about 18%) are left out. Rule as the data show it: active = normalized growth mostly below about 0.91 (no sharp cut-off); inconclusive = no clear call, values can overlap the other calls; inactive = mostly above about 0.92. This is one part of the list.
Test: chemical genetic growth profiling, strain panel (AID 1159580);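 also: tested at 20 µM; growth read once vehicle control cultures reached saturation at 30 °C; 1 = growth at the plate median or of vehicle wells; lower values mean less growth of the strain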
Conditions: S. cerevisiae deletion strains, growth OD

Measured: normalized growth

OC[C@H]1O[C@@H](O[C@H]2[C@H](O)[C@@H](O)[C@@H](O)O[C@@H]2CO)[C@H](O)[C@@H](O)[C@@H]1O
inactive: locus YAL013W, strain DEP1, active compounds read low 1.02 | locus YAL021C, strain ccr4, active compounds read low 1.01 | locus YAL026C, strain drs2, active compounds read low 1.01 | locus YAL030W, strain snc1, active compounds read low 1 | locus YBL061C, strain skt5, active compounds read low 1 | locus YBR009C, strain hhf1, active compounds read low 1.06 | locus YBR021W, strain FUR4, active compounds read low 1.04 | locus YBR023C, strain chs3, active compounds read low 1.01 | locus YBR171W, strain sec66, active compounds read low 0.996 | locus YBR229C, strain ROT2, active compounds read low 1 | locus YBR231C, strain swc5, active compounds read low 1 | locus YBR279W, strain paf1, active compounds read low 0.993 | locus YCL011C, strain gbp2, active compounds read low 1.02 | locus YCL016C, strain dcc1, active compounds read low 1.01 | locus YCL029C, strain bik1, active compounds read low 1.01 | locus YCL061C, strain MRC1, active compounds read low 1 | locus YCL069W, strain vba3, active compounds read low 1.01 | locus YCR088W, strain abp1, active compounds read low 0.997 | locus YDL005C, strain med2, active compounds read low 0.986 | locus YDL035C, strain GPR1, active compounds read low 1.04 | locus YDL040C, strain nat1, active compounds read low 0.994 | locus YDL074C, strain BRE1, active compounds read low 1.09 | locus YDL101C, strain DUN1, active compounds read low 1.01 | locus YDL134C, strain PPH21, active compounds read low 1.01 | locus YDL185W, strain tfp1, active compounds read low 1.02 | locus YDL192W, strain arf1, active compounds read low 1.03 | locus YDR001C, strain nth1, active compounds read low 0.999 | locus YDR069C, strain doa4, active compounds read low 0.981 | locus YDR101C, strain arx1, active compounds read low 1.02 | locus YDR137W, strain rgp1, active compounds read low 1.01 | locus YDR159W, strain sac3, active compounds read low 0.972 | locus YDR162C, strain NBP2, active compounds read low 1.02 | locus YDR195W, strain ref2 0.958 | locus YDR297W, strain sur2, active compounds read low 1 | locus YDR318W, strain mcm21, active compounds read low 0.994 | locus YDR334W, strain swr1, active compounds read low 0.996 | locus YDR335W, strain msn5, active compounds read low 1.01 | locus YDR388W, active compounds read low 1.02 | locus YDR392W, strain spt3, active compounds read low 0.957 | locus YDR502C, strain sam2, active compounds read low 0.992 | locus YEL003W, strain gim4, active compounds read low 1.02 | locus YEL037C, strain rad23, active compounds read low 1.01 | locus YEL061C, strain CIN8 (second series), active compounds read low 0.999 | locus YEL061C, strain CIN8, active compounds read low 1.01 | locus YER015W, strain faa2, active compounds read low 0.995 | locus YER016W, strain bim1, active compounds read low 1 | locus YER110C, active compounds read low 1.02 | locus YER111C, strain swi4, active compounds read low 1 | locus YER155C, strain BEM2 (second series), active compounds read low 0.987 | locus YER155C, strain BEM2, active compounds read low 1.02 | locus YER167W, strain BCK2, active compounds read low 1.01 | locus YFR010W, strain ubp6, active compounds read low 0.99 | locus YGL078C, strain dbp3, active compounds read low 1.03 | locus YGL086W, strain mad1, active compounds read low 1.04 | locus YGL167C, strain pmr1, active compounds read low 0.999 | locus YGL173C, strain kem1, active compounds read low 1 | locus YGL227W, strain vid30, active compounds read low 1 | locus YGL240W, strain doc1, active compounds read low 1.03 | locus YGL248W, strain PDE1, active compounds read low 1.01 | locus YGL253W, strain hxk2, active compounds read low 1.03 | locus YGR078C, strain PAC10, active compounds read low 1.03 | locus YGR135W, strain pre9, active compounds read low 1.02 | locus YGR252W, strain gcn5, active compounds read low 1 | locus YHR013C, strain ard1, active compounds read low 0.997 | locus YHR027C, strain rpn1, active compounds read low 1.02 | locus YHR030C, strain SLT2, active compounds read low 1.01 and 0.972 | locus YHR079C, strain IRE1 (second series), active compounds read low 1.01 | locus YHR079C, strain IRE1, active compounds read low 0.96 | locus YHR094C, strain hxt1, active compounds read low 1.05 | locus YHR129C, strain ARP1, active compounds read low 1.02 | locus YHR142W, strain chs7, active compounds read low 1.02 | locus YHR200W, strain rpn10, active compounds read low 1.02 | locus YIL066C, strain RNR3, active compounds read low 1.02 | locus YIL073C, strain SPO22, active compounds read low 1.12 | locus YIL125W, strain kgd1, active compounds read low 1.01 | locus YIR030C, strain dcg1, active compounds read low 1.01 | locus YJL092W, strain hpr5, active compounds read low 1.02 | locus YJL095W, strain BCK1 (second series), active compounds read low 0.995 | locus YJL095W, strain BCK1, active compounds read low 1.02 and 1.06 | locus YJL115W, strain asf1, active compounds read low 0.99 | locus YJL129C, strain trk1, active compounds read low 0.987 | locus YJL134W, strain LCB3, active compounds read low 1 | locus YJL154C, strain vps35, active compounds read low 0.991 | locus YJL164C, strain tpk1, active compounds read low 1.02 | locus YJL166W, strain qcr8, active compounds read low 1.03 | locus YJL168C, strain set2, active compounds read low 1.03 | locus YJL187C, strain SWE1 (second series), active compounds read low 1.02 | locus YJL187C, strain SWE1, active compounds read low 1 | locus YJR043C, strain POL32, active compounds read low 1.02 | locus YJR066W, strain TOR1, active compounds read low 0.921

From PubChem BioAssay AID1159580 (chemical genetic matrix, 2015)
